# Results filed as inconclusive are left out. Calls of active or inactive are those of the source. The calls were made as follows: active = hit-call score of the fitted dose curve at least 0.9, where 1 is the maximum; inconclusive = response in the unintended direction; inactive = score below 0.9.
# Target: human Retinoic Acid Receptor beta (RARb), RARB (gene 5915) (UniProt P10826)
# Experiment: ATG_RARb_TRANS: Attagene TRANS-FACTORIAL HepG2 Assay for human Retinoic Acid Receptor beta (AID 2283004)
# Protocol: ATG_TRANS is a cell-based, multiplexed-readout assay that uses HepG2, a human liver cell line, with measurements taken at 24 hours after chemical dosing in a 24-well plate.ATG_RARb_TRANS is one of 30 assay component(s) measured or calculated from the ATG_TRANS assay. It is designed to make measurements of mRNA induction, a form of inducible reporter, as detected with fluorescence intensity signals by Reverse transcription polymerase chain reaction (RT-PCR) and Capillary electrophoresis technology.Data from the assay component ATG_RARb_TRANS was analyzed into 1 assay endpoint. This assay endpoint, ATG_RARb_TRANS, was analyzed in the positive analysis fitting direction relative to DMSO as the negative control and baseline of activity. Using a type of inducible reporter, measures of mRNA for gain-of-signal activity can be used to understand the reporter gene at the transcription factor-level as they relate to the gene RARB. Furthermore, this assay endpoint can be referred to as a primary readout, because this assay has produced multiple assay endpoints where this one serves a reporter gene function. To generalize the intended target to other relatable targets, this assay endpoint is annotated to the nuclear receptor intended target family, where the subfamily is non-steroidal.
# Human liver HepG2 cells are transiently transfected with multiple reporter transcription units (MRTUs) in 6-well plates using FuGene 6 reagent (Roche; 3 ml FuGene/1 mg DNA). The MRTU constructs are regulated by a cis-regulating element (promoter). […] A major difference between the CIS and TRANS system is that in CIS activities of endogenous TFs are measured, whereas the TRANS assay evaluates changes in activities of exogenous, chimeric NR-Gal4 proteins. […] At the end of 24 hour incubation, total RNA was isolated using TriZol reagent (Invitrogen). The isolated RNA is then reverse-transcribed using oligo(dT) primer and Mo-MLV reverse transcriptase (Invitrogen) with DNAse I (Ambion) treatment for 30 min. The one-tenth of the produced cDNA was amplified by PCR using Taq DNA polymerase (Invitrogen) and two reporter sequence-specific primers. The PCR products were fluorescently labeled by primer extension with 6-arboxyfluorescein (6-FAM) 5'-labeled reporter sequence-specific primer (2 min at 95 C, 20 s at 68 C and 10 min at 72 C) and these products were digested with 5U of HpaI (New England Biolabs) for 2h at 37 C. The fragments were purified using Qiaquick PCR columns (Qiagen), analyzed on an ABI 3130xL genetic analyzer (Applied Biosystems) with peak positions identified by using a set of X-rhodamine (ROX)-labeled MapMarker1000 molecular weight standards (BioVentures). The raw capillary electrophoresis data was processed using Attagraph software (Attagene).
# Chain of human Retinoic Acid Receptor beta (RARb), RARB (gene 5915) (P10826 whole entry, looked up): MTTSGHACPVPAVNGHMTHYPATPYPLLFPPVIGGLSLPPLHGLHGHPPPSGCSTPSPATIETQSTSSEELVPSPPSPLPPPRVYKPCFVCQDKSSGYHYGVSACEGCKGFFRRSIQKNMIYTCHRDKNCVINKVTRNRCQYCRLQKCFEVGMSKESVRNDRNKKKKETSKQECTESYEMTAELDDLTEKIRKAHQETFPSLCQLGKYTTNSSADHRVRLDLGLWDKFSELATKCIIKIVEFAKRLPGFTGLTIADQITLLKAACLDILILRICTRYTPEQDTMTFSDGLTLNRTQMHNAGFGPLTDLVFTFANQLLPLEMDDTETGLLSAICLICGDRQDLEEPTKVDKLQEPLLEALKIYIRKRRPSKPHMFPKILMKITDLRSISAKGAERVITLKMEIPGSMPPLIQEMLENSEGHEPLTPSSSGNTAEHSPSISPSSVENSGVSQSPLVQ
SMILES,outcome,AC50
C1COCCN1,inactive,–
CC(C)c1ccccc1N,inactive,–
O=C(O)C(F)(F)C(F)(F)C(F)(F)C(F)(F)C(F)(F)C(F)(F)C(F)(F)C(F)(F)C(F)(F)C(F)F,inactive,–
C=CC(=O)OCC(F)(F)C(F)(F)C(F)(F)C(F)(F)COC(=O)C=C,inactive,–
FC1CC(F)(F)C(F)(F)C1(F)F (stereo not given),inactive,–
CCCCCCCCCCCCCCCC[N+](C)(C)Cc1ccccc1,inactive,–
C=C(C)C(=O)OCC(F)(F)C(F)(F)C(F)(F)C(F)(F)C(F)(F)C(F)(F)C(F)(F)F,inactive,–
OCC(F)(F)C(F)(F)C(F)(F)C(F)(F)C(F)(F)C(F)F,inactive,–
O=C(Cl)C(F)(F)C(F)(F)C(F)(F)C(F)(F)C(F)(F)C(F)(F)C(F)(F)C(F)(F)F,inactive,–
CO[Si](OC)(c1ccccc1)c1ccccc1,inactive,–
FC(F)(F)C(F)(F)C(F)(F)C(F)(F)C(F)(F)C(F)(F)CC1CO1 (stereo not given),inactive,–
NC(=O)C(F)(F)C(F)(F)C(F)(F)C(F)(F)F,inactive,–
FC(F)(F)C(F)(F)C(F)(F)C(F)(F)C(F)(F)C(F)(F)C(F)(F)I,inactive,–
O=C(OCCOCCOCCOC(=O)c1ccccc1)c1ccccc1,inactive,–
O=C(O)C(F)(OC(F)(F)C(F)(OC(F)(F)C(F)(F)C(F)(F)F)C(F)(F)F)C(F)(F)F (stereo not given),inactive,–
C=CC(F)(F)C(F)(F)C(F)(F)C(F)(F)C(F)(F)C(F)(F)C(F)(F)C(F)(F)C=C,inactive,–
CNC(=S)NC,inactive,–
Cc1ccc(S(=O)(=O)OCC(F)(F)C(F)(F)C(F)(F)C(F)(F)C(F)(F)C(F)F)cc1,inactive,–
O=C(O)C(F)(F)C(F)(F)C(F)(F)C(F)(F)C(F)(F)C(F)(F)C(F)(F)C(F)(F)C(F)(F)C(F)(F)C(F)(F)C(F)(F)F,inactive,–

SMILES,outcome,AC50
CC(C)(C)c1ccc(OC2CCCCC2O)cc1 (stereo not given),inactive,–
O=S(=O)(OCCOC(F)(F)F)C(F)(F)F,inactive,–
O=C(O)C(F)(OC(F)(F)C(F)(OC(F)(F)C(F)(OC(F)(F)C(F)(F)C(F)(F)F)C(F)(F)F)C(F)(F)F)C(F)(F)F (stereo not given),inactive,–
FC(F)(F)C(F)(F)C(F)(F)C(F)(F)C(F)(F)CCI,inactive,–
COC(=O)CCC(F)(F)C(F)(F)C(F)(F)C(F)(F)F,inactive,–
O=C(O)C(F)(F)C(F)(F)OC(F)(F)F,inactive,–
OCC(F)(F)C(F)(F)C(F)(F)F,inactive,–
O=S(=O)(O)C(F)(F)C(F)(F)C(F)(F)C(F)(F)C(F)(F)C(F)(F)C(F)(F)F,inactive,–
CCc1c(Br)c(Br)c(Br)c(Br)c1Br,inactive,–
CCCCCCCCC(F)(F)C(F)(F)C(F)(F)C(F)(F)C(F)(F)C(F)(F)F,inactive,–
CC(C)OC(=O)c1ccccc1C(=O)OC(C)C,inactive,–
O=C(O)C(F)(F)C(F)(F)C(F)F,inactive,–
Nc1cc(Cl)c(N)c(Cl)c1,–,26.5 µM (active)
O=C(O)C(F)(F)C(F)(F)C(F)(F)C(F)(F)C(F)(F)C(F)(F)C(F)(F)C(F)(F)C(F)(F)C(F)(F)C(F)(F)C(F)(F)C(F)(F)F,inactive,–
FC(F)(F)C(F)(F)C(F)(F)CI,inactive,–
FC(F)(I)C(F)(F)C(F)(F)C(F)(F)I,inactive,–
Cc1cc(C)cc(O)c1,inactive,–
C=C(C)C(=O)OCC(F)(F)C(F)(F)C(F)(F)F,inactive,–
CC(C)(C)C(=O)CC(=O)C(F)(F)C(F)(F)C(F)(F)F,inactive,–
FC(F)(F)C(F)(F)C(F)(F)N(C(F)(F)C(F)(F)C(F)(F)F)C(F)(F)C(F)(F)C(F)(F)F,inactive,–

# — PubChem BioAssay (EPA / NIEHS)
